HT1080 IDH1KD tx: toxicity to HT-1080 IDH1 knockdown cells (counter line) | HT-1080 IDH1 knockdown viability, ATP luminescence, 48 h | Potency, µM (doses to about 46.1 µM), hits mostly cytotoxic | 2% of 360,000 active
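Using the IDH1-knockdown HT-1080 line run in the same batch and compound series as the NT line, viability after 48 h at 37 °C was determined by CellTiter-Glo luminescence and expressed as % activity.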
DT40 TDP1 no CPT: qHTS for Inhibitors of human tyrosyl-DNA phosphodiesterase 1 (TDP1): qHTS in cells in absence of CPT. DT40 Tdp1-/- hTDP1 cells, no CPT, ATP luminescence, 48 h. AID 686978, 2013. 15% of 420,000 active. Potency, µM (doses to about 46.2 µM), most hits filed as inhibitors; also: nearly all actives have a fitted effect of over 55% in size
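Stably hTDP1-transfected Tdp1-null chicken DT40 cells were treated with library compounds minus camptothecin and grown for at least 48 hr at 37 °C, after which cellular ATP was quantified by luminescence.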
IL1B secr inh: inhibitors of inflammasome signaling (IL-1 beta secretion); 4.7% of 360,000 active; THP-1 LPS/ATP IL-1B secretion, AlphaLISA, 16 h; hits give low values; activity change, % at 57.5 µM; in the data active = activity change below about -50%; inconclusive = mostly about -30% to -49%
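Secreted IL-1B measured by AlphaLISA bead assay after 16 h compound exposure of THP-1 cells; compounds (final up to 57.5 uM) added 1 h before LPS (250 ng/mL) and ATP (1.25 mM) stimulation; lower signal means less secretion.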
HT1080NT lethal: kills 2HG-producing HT-1080-NT fibrosarcoma cells | HT-1080-NT fibrosarcoma viability, CellTiter-Glo ATP luminescence, 48 h | Potency, µM (doses to about 46.1 µM), usual class: cytotoxic | 1.6% of 360,000 active;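 also: NT is the 2HG producing partner of a matched IDH1 knockdown line; nearly all actives have a fitted effect of over 55% in size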
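HT-1080-NT; 750 cells/well; 5% FBS RPMI; 48 h compound, 37 degrees C; CellTiter-Glo luminescence; curve fitting and curve-class assignment.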
TDP1 cell CPT: DT40-hTDP1 cell growth loss with CPT; chicken DT40 Tdp1-/-;hTDP1 cells + 20 nM CPT, ATP luminescence, 48 h; Potency, µM (highest dose often 46.2 µM), actives largely listed as inhibitors; 12% of 420,000 active; AID 686979; also: nearly all actives have a fitted effect of over 55% in size
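Chicken DT40 Tdp1-/- cells stably complemented with human TDP1 were seeded at 400 cells/well in medium containing 20 nM camptothecin, exposed to pin-transferred compounds, and grown at 37 °C for at least 48 hr. Viability was read as ATP luminescence.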
uPA surface inh: cell surface uPA generation inhibition; cell surface uPA generation assay, qHTS; Potency, µM (doses to about 38.3 µM), usual class: inhibitors; 0.31% of 330,000 active; active = well fitted inhibition curve with a large enough effect; inconclusive = small, poorly fitted or top-dose-only effect; inactive = no such curve, though single readings can be large or run the other way; tested in mouse RAW 264.7 cells; also: nearly all actives have a fitted effect of over 55% in size
Numbers stand for hits; n = inactive; u = inconclusive; x = not tested or not shown; [ ] = another dose, or the depositor's remark. This is a sample that favours compounds with a hit; in the whole collection about 19% have one here. Unless noted, calls follow the shape of the dose curve; as a rule, active = well fitted curve in the direction sought with a large enough effect; inconclusive = small, poorly fitted or top-dose-only effect, or another doubt; inactive = no such curve, though single readings can be large; an effect the other way counts as inactive or inconclusive.

SMILES	HT1080 IDH1KD tx	DT40 TDP1 no CPT	IL1B secr inh	HT1080NT lethal	TDP1 cell CPT	uPA surface inh
CSc1ccc(C(=O)/C=C/c2ccc(N)cc2)cc1	u	u	-99.4	u	n	n
O=C1COc2ccc(-c3cc(-c4ccc(F)cc4)c4c(n3)-c3ccccc3OC4)cc2N1	x	5.8µM	x	x	6.5µM	x
O=C(NCc1ccccc1)c1noc2c1CCCC2	u	u	n	u	u	x
CC(C)c1nn2c(=O)cc(COC(=O)c3cccc(NC(=O)CCc4ccccc4)c3)nc2s1	x	n	x	x	n	x
CCOC(=O)CSc1nc2cc(C)ccc2cc1C#N	n	10.3µM	n	n	13µM	n
CC(=O)Nc1ccc(S(=O)(=O)NCC(=O)NC(C)c2ccc(S(N)(=O)=O)cc2)cc1 (stereo not drawn)	n	n	n	n	n	n
COc1cccc(C(=O)NCC(c2ccc(N(C)C)cc2)N2CCCC2)c1OC (stereo not drawn)	x	u	x	x	12µM	x
CN(C)c1ccc(CNC(=O)Cc2ccc(NC(=O)N3CCCCc4ccccc43)cc2)cc1	x	20.6µM	x	x	u	x
O=C(Nc1ccccc1[N+](=O)[O-])c1csnn1	x	n	x	x	n	x
CCS(=O)(=O)c1ccc2oc(Nc3ccc(C(C)(C)C)cc3)nc2c1	n	15µM	n	n	16µM	n
COC(=O)c1cc(S(=O)(=O)C(C)C)c(S(C)=O)s1 (stereo not drawn)	n	u	-99.6	u	n	n
COc1ccc(-n2c(=O)c(-c3cc(F)cc(F)c3)nc3cnc(N(C)C)nc32)cc1	x	n	x	x	n	x
Cc1ccccc1C(=O)N1CCN(c2ccccn2)CC1	n	n	n	n	n	n
N#Cc1cccc(NC(=O)N2CCC3(CC2)CCN(C(=O)c2cnccn2)CC3)c1	x	n	x	x	n	x
COCCNC(=O)C1CCCN(C(=O)c2csc3ccccc23)CC1 (stereo not drawn)	n	n	n	n	n	x
CC1CCN(c2ccccc2NC(=S)NC(=O)c2ccco2)CC1	n	29µM	n	n	u	n
COc1cc(OC)cc(C(=O)N2CCN(c3ccccc3F)CC2)c1	n	u	n	n	n	n
CN(C(=O)CSc1nc2ccc(NC(=O)CCc3ccccc3)cc2s1)c1ccccc1	x	15µM	x	x	18µM	x
COC(=O)C1=C(C)N(Cc2ccccc2)C(=NCC(C)C)N[C@H]1c1ccccc1	u	4.1µM	u	n	4.1µM	u
CC(C)(C)c1cc2nc(NCCc3ccc(S(N)(=O)=O)cc3)ccn2n1	n	n	n	n	n	x
C=CCn1c(O)c(C=Nc2ccccc2)sc1=S	n	n	n	n	n	n
Cc1cccc(NC(=O)c2ncn3c2C(=O)N[C@@H](C)C3)c1	n	u	n	n	n	x
COC(=O)c1ccc2nc(-c3ccco3)c(Cc3ccccc3)n2c1	u	20.6µM	n	u	25.9µM	x
O=C1N=C(N2CCOCC2)S/C1=C/c1ccc(-c2ccc(F)cc2)o1	u	21µM	n	n	u	n
CCOCCCN1C(=O)CN(C2CCCCCC2)C(=O)C1c1ccc(OC(C)C)c(OC)c1 (stereo not drawn)	x	n	x	x	n	x
CCN(CC)S(=O)(=O)c1ccc(N2CCOCC2)c(NC(=O)COc2ccc(Cl)cc2)c1	n	u	n	n	u	n
CN(Cc1ccc(Cl)cc1)C(=O)CCl	16µM	2.6µM	-103	u	2.3µM	7.9µM
Cc1cccc(N(C(=O)c2snc(C(N)=O)c2N)C(C(=O)NCC2CCCO2)c2ccc3ncccc3c2)c1 (stereo not drawn)	n	u	u	n	n	n
COC(=O)c1ccc(OCC2c3cc(OC)c(OC)cc3CCN2C(=O)c2ccco2)cc1 (stereo not drawn)	u	20.6µM	-52.6	n	23.1µM	x

Source: PubChem BioAssay
